Only some compounds are listed: those with a hit (about 3.5% of all), similar ones and a draw of the others.
Pf apPOL inh = Pf-apPOL DNA polymerase inhibition; Recombinant Pf-apPOL, molecular beacon fluorescence, 1.5 h; inhibition, % at 10 µM; 210,000 compounds, 0.25% hits
mHTT CaM bind = inhibitors of human mutant huntingtin-calmodulin interaction | inhibition, % at 15 µM | AID 1671202 | AlphaScreen His-mHTT/GST-CaM binding, luminescence | 190,000 compounds, 3.6% hits
Numbers stand for hits; . = inactive; / = no result given; ! = not confirmed by another sample. Rule as the data show it: active = inhibition above about 50%; inactive = the rest.

SMILES	Pf apPOL inh	mHTT CaM bind
CCC(C)(C(=O)NC1CCCC1)N(Cc1ccco1)C(=O)c1ccc(=O)[nH]c1 (stereo not given)	.	.
CCCCC(=O)N1CCc2c(nc3cc(-c4ccccc4Cl)[nH]n3c2=O)C1	.	.
O=C1CCCN1c1ccc(Cn2nc3ccc(-c4ccc(Cl)cc4)nn3c2=O)cc1	.	.
COc1cccc(S(=O)(=O)N2CC3CC2CC3NC(=O)c2cccnc2)c1 (stereo not given)	.	.
O=C1CN(C(=O)c2ccccc2C(F)(F)F)C(c2ccccc2)c2cc(Cl)ccc2N1 (stereo not given)	.	.
COc1ccc(C(Nc2ccccn2)c2ccc3ccc(C)nc3c2O)cc1 (stereo not given)	.	72
N#Cc1c(-c2ccccc2)cc(-c2ccc(F)cc2)nc1F	/	.
COc1cccc(C(=O)N2CCC(n3nc(-c4ccsc4)ccc3=O)CC2)c1	.	100
Cn1c(=O)c2c(-c3ccccc3)n(-c3ccccc3O)cc2n(C)c1=O	.	.
COc1ccc(CC(=O)Nc2sc(-c3ccccc3)cc2C(N)=O)cc1OC	.	83.4
Cc1cc(C)[n+]2cc(S(=O)(=O)[O-])sc2n1	/	.
Oc1ccc2ccccc2c1SSc1c(O)ccc2ccccc12	.	100.3
COc1ccc(N2COc3ccc4c(c3C2)OC(=Cc2ccc(OC)c(OC)c2OC)C4=O)cc1	.	81
CCCNC(=O)C1CC(c2ccc(OC)cc2)=NO1 (stereo not given)	.	.
CCOc1ccc(N2CCN(C(=O)CC)C(C)C2=O)cc1 (stereo not given)	.	.
CC(=NCc1ccc(F)cc1)C1=C(O)c2ccccc2C1=O	.	.
O=S(=O)(NCC(c1ccsc1)N1CCOCC1)c1cccs1 (stereo not given)	.	.
O=C(c1cccc(Cl)c1)N1N=C(c2ccc(Cl)cc2)CC1(O)C(F)(F)F (stereo not given)	.	.
O=C1C(=O)N(Cc2ccc(Cl)c(Cl)c2)c2ccccc21	.	93
COc1cccc(C(=O)N2CCc3c(nc4cc(-c5ccccc5)[nH]n4c3=O)C2)c1OC	.	66
Brc1csc(CN2CCc3nc(N4CCOCC4)ncc3C2)c1	.	56.5
COc1cccc(Nc2ncc3c(n2)CCN(Cc2cc(OC)ccc2OC)C3)c1	.	.
COc1cccc(/C=C2\N=C(c3ccc(-c4ccccc4)cc3)OC2=O)c1	.	.
Cn1c2ccc(Br)cc2c2nnc(SCN3C(=O)c4ccccc4C3=O)nc21	.	.
CCOc1ccc(NC(=O)CSc2nnc(NC(C)=O)s2)cc1	.	.
SMILES	Pf apPOL inh	mHTT CaM bind
OCCCc1cc(-c2ccc(Cl)cc2)n[nH]1	.	/
CCOc1ccc(-c2nc3cc(N=Cc4cc([N+](=O)[O-])cc(OC)c4O)ccc3o2)cc1	.	.
O=C(O)COCC(=O)Nc1ccccn1	.	/
O=C(C[n+]1ccc2ccccc2c1)c1cc2ccccc2oc1=O	.	85
COc1ccc2nc(SCC(=O)Nc3ccc(Oc4ccccc4)cc3)[nH]c2c1	.	.
Brc1ccc(-c2nnc3ccc(N4CCOCC4)nn23)cc1	.	.
CCc1ccc(C2Nc3ccccc3NC3=C2C(=O)CC(c2cccs2)C3)cc1 (stereo not given)	.	.
CC(C)Oc1ccc(CN2CCc3nc(Nc4ccc5c(c4)OCO5)ncc3C2)cc1	.	80
Cc1cc(C)c(NC(=O)Cn2nnc(-c3ccccc3Cl)n2)c(C)c1	.	.
NS(=O)(=O)c1ccc(NC(=O)Nc2ccc(C(F)(F)F)cc2)cc1	.	/
C=CCn1c(N=Cc2ccc(N(C)C)cc2)nc2ccccc21	.	71
Cc1cc(C)c(C(=O)CSc2ncn[nH]2)c(C)c1	.	.
CCOc1ccc(S(=O)(=O)Nc2ccc(Cl)cc2)c2cccnc12	.	.
O=C(NCc1ccccc1Br)C1CCN(c2nc3cccnc3s2)CC1	.	.
Cc1ccc(-c2c(C(=O)NCCN3CCN(c4ccccc4)CC3)oc(=O)c3ccccc23)cc1	.	54.0
O=C(c1ccc2c(c1)C1C=CCC1C(c1ccc(Cl)cc1)N2)N1CCOCC1 (stereo not given)	.	83
O=C(CCC1CCCC1)NCc1ccc2[nH]c3c(c2c1)CCCC3	.	100.2
CCc1ccccc1NC(=O)N1CC2CCCN2c2ccccc21 (stereo not given)	.	78.7
O=C(CC(c1ccccc1)c1ccccc1)Oc1coc(CSc2ncccn2)cc1=O	.	99
Cc1c(C(=O)NCc2ccccn2)sc2ncnc(N(C)c3ccccc3)c12	.	.
CCCn1c(C(=O)N2CCOCC2)cc2sc(Br)cc21	.	.
Cc1ccc(NC(=O)CN2CCc3ccccc3C2C(=O)N2CCC(C)CC2)cc1C (stereo not given)	.	.
Cc1ccc(/C=C2\SC(=Nc3ccc(F)cc3)NC2=O)s1	.	.
O=C(NCCCN1CCCCC1)c1ccc(N2CCNC(c3ccccc3)C2)nc1 (stereo not given)	.	.
O=C(CN1CCN(c2ccc(Cl)cc2)CC1)Nc1ccc(Cl)c(C(F)(F)F)c1	.	51.0
SMILES	Pf apPOL inh	mHTT CaM bind
COc1ccc(C(C[N+](=O)[O-])c2c(C)[nH]c3ccccc23)c(OC)c1 (stereo not given)	.	63
CC(C)C1C(=O)N(Cc2cn(CC3CCCCC3)nn2)CCS(=O)(=O)N1Cc1ccc(-c2ccc(F)cc2)cc1 (stereo not given)	.	.
CCOc1ccc(NC(=O)C2CCCN(c3cn[nH]c(=O)c3)C2)cc1 (stereo not given)	.	.
O=C1CCCC2=C1C(c1ccc([N+](=O)[O-])cc1)C1C(=O)c3ccccc3C1=N2 (stereo not given)	.	.
Cc1ccc(C(=O)N2CCCC2COc2ccc(C(=O)NC3CC3)cc2)cc1F (stereo not given)	.	.
Cc1ccc(C)c(NC(=O)Cn2[nH]c3c(cnc4ccc(F)cc43)c2=O)c1	.	.
CC(=O)Nc1cccc(C(=O)CCC(=O)O)c1	.	/
O=c1nc2n(-c3cccc(Cl)c3)c3ccc([N+](=O)[O-])cc3cc-2c(=O)[nH]1	.	.
COc1ccc(-c2[nH]ncc2Oc2ccccc2)c(O)c1	.	.
O=[N+]([O-])c1ccc(C2Nc3ccccc3-c3nc4ccccc4n32)cc1 (stereo not given)	.	54
Fc1ccc(-c2nc(-c3ccc(-n4cccn4)nc3)no2)c(F)c1	.	.
Cc1ccccc1NC(NC(=O)c1cc([N+](=O)[O-])cc([N+](=O)[O-])c1)C(Cl)(Cl)Cl (stereo not given)	.	53.0
O=C(Nc1ccc(-c2nc3cc(Cl)ccc3o2)cc1)c1ncn[nH]1	.	83
COc1ccc(C2=NN(C(=O)CN3CCOCC3)C(c3ccccc3Cl)C2)cc1 (stereo not given)	.	.
Cc1c(Cl)cccc1NC(=O)N1CC(C)Oc2ccccc21 (stereo not given)	.	.
O=[N+]([O-])c1cc(SCc2ccco2)c2c(C3OCCO3)nn(-c3ccccc3)c2c1	.	78.0
O=C(COc1ccc(F)cc1)N1CCCC2(C1)Nc1ccccc1NC2=NC1CCCC1 (stereo not given)	.	86
COCCNC(=O)c1cnn2c(C)c(Cc3cc(C)ccc3C)c(C)nc12	.	.
COc1ccc(CNC(=O)c2cnn3c2NC(c2ccc(OC)cc2)CC3C(F)(F)F)cc1 (stereo not given)	.	.
COc1ccc(C2=NN(C(=O)CN3CCCCC3)C(c3ccccc3Cl)C2)cc1 (stereo not given)	.	.

Bioassay records (PubChem)
